Measured values: PubChem BioAssay (NCI)
The panel holds about 83,000 compounds, 20% with a hit somewhere; the sample as a whole holds those more often.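 Activity criterion: percent growth below 10, measured after cells in 96-well plates were exposed to a single compound concentration for 48 hours.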 A number with no mark means an inactive call. The source made the active and inactive calls.

Legend:
Experiment in all cases: NCI-60 one-dose screen, 48 h (100 = growth as untreated, 0 = no growth, -100 = all killed)
Details in all cases: 10 µM unless noted
[1] = tested on: NCI-H23 lung
[2] = tested on: NCI-H226 lung
[3] = tested on: NCI-H322M lung
[4] = tested on: HOP-62 NSCLC
[5] = tested on: NCI-H460 lung
[6] = tested on: HOP-92 NSCLC
[7] = tested on: NCI-H522 lung
[8] = tested on: A549/ATCC NSCLC
[9] = tested on: 786-0 renal
[10] = tested on: COLO 205 colon

Compound	growth [1]	growth [2] [%]	growth [3] [%]	growth [4] [%]	growth [5]	growth [6]	growth [7]	growth [8]	growth [9]	growth [10]
Clc1cccc(Cl)c1CSc1nc2ccccc2n2cccc12	90.6%	99.1	71.8	101	105%	94%	68.3%	95.4%	96.9%	91.2%
O=C(CCCl)OCCOc1ccccc1	96.2%	104	97	105	104%	86.7%	98.2%	102%	99.4%	103%
C/C(=N\O)c1ccccn1	104%	98	101	102	103%	95.4%	83.2%	91.2%	101%	108%
CC(=O)[C@@]1(O)CC[C@H]2[C@@H]3CC[C@@H]4CC(=O)CC[C@]4(C)[C@H]3[C@@H](O)C[C@@]21C	96.9%	95.9	105	74.2	110%	84.3%	88.4%	81.7%	99.2%	95.3%
C[C@H](CCC[C@H](C)OS(=O)(=O)c1ccccc1)OS(=O)(=O)c1ccccc1	107%	90.4	96.7	99.9	114%	131%	86.8%	117%	107%	115%
C=C(C)[C@@H]1CC[C@]2(CO)CC[C@]3(C)[C@H](CC[C@@H]4[C@@]5(C)CC[C@H](O)C(C)(C)[C@@H]5CC[C@]43C)[C@@H]12	25.9%	37.5	68.9	43.2	31.4%	36.4%	40.2%	-3.89% (active)	-7.62% (active)	52.5%
CCCCCCCCCc1ccc(OC(C)=O)cc1	105%	99.7	96.8	113	103%	98.2%	99.4%	98.9%	101%	113%
OC1Cc2ccccc2C1	90.2%	101	98.7	95.7	104%	68.7%	92.6%	97.1%	98.7%	98.8%
Cc1cc(Cl)cc(Cc2cc(Cl)cc(C)c2O)c1O	0.327% (active)	92.3	18.1	56.8	6.76% (active)	-33% (active)	-7.46% (active)	29%	14.9%	101%
CC1(C)OC2C(CO)OC(n3ccc(=O)[nH]c3=O)C2O1 (stereo not given)	102%	98.4	92.5	88.9	100%	82.8%	81.5%	73.2%	105%	100%
CC(C)=CCC[C@@H](C)[C@H]1CC[C@@]2(C)C3=C(CC[C@]12C)[C@@]1(C)CC[C@H](O)C(C)(C)[C@@H]1CC3	113%	104	122	107	107%	97.8%	95%	97.7%	101%	110%
NNc1ncccn1	98.4%	109	105	101	112%	111%	84.6%	97.1%	95.7%	117%
CC(=O)N(C)N=Nc1ccc(C)cc1	95%	97.7	92.3	95.8	116%	100%	92.9%	113%	99.9%	115%
C=CC(C)(C)n1cc(C2=C(O)C(=O)C(c3cn(C(C)(C)C=C)c4ccccc34)=C(O)C2=O)c2ccccc21	80.7%	89.9	89	73.1	89.5%	60.9%	98.2%	89.4%	87.8%	96.6%
Cc1cc(C(=O)c2ccccc2)cc(C)c1O	98.2%	99.2	101	95.2	110%	74.3%	104%	102%	100%	103%
COc1cc(-c2ccc(NC(=O)CC(C)=O)c(OC)c2)ccc1NC(=O)CC(C)=O	96%	91.4	102	98	109%	98.2%	95.5%	88.5%	105%	115%
COc1ccc(C(=O)/C(=N/Nc2ccccc2)c2ccc(OC)cc2)cc1	89%	94.2	103	102	94.1%	82.1%	79.3%	85.4%	94.2%	99.9%
Oc1ccc(N=Cc2ccc(OCc3ccccc3)cc2)cc1	95.5%	102	93.8	109	104%	97.5%	90.8%	112%	99.4%	103%
CCOS(=O)(=O)c1ccc([N+](=O)[O-])cc1	101%	101	102	100	107%	99.4%	94.3%	86.1%	107%	109%
O=C(O)c1ccc(OCc2ccccc2)cc1	95.5%	90.2	93.5	93	108%	93.2%	92.4%	94.5%	99.4%	104%
CC(=O)/C(C)=N\OC(=O)Nc1ccccc1	93.8%	104	101	94.8	107%	92.9%	98.3%	103%	100%	96.4%
NC(=O)c1cc2c3ccccc3ccn2c1-c1ccccc1	18.7%	23.3	46.3	24.3	0.187% (active)	32.7%	53.1%	22.8%	17.4%	-13.2% (active)
CC(=O)c1ccc(C)cc1	104%	102	90	107	106%	88.3%	103%	114%	120%	116%
CCN(CC)CCOC(=O)Nc1c(C(C)C)cccc1C(C)C	109%	104	93.5	104	128%	117%	92.8%	95.3%	105%	117%
Clc1ccc(C(SCc2ccccc2)SCc2ccccc2)cc1	86.1%	86.3	111	92.1	98.3%	83%	80.5%	97.6%	111%	90.1%
Cc1cc(Nc2ccc3c(c2)OCO3)c2cc3c(cc2n1)OCO3	46%	88	57.5	17.9	6.21% (active)	10.4%	-21.1% (active)	46.3%	18.9%	-21.3% (active)
COc1c(CNC(=O)CCl)cc2[nH]c(C)cc2c1CNC(=O)CCl	57.2%	69.4	67.4	70.4	31.5%	107%	-2.03% (active)	56.4%	68%	54.8%
Cc1ccc(S(=O)(=O)CCCl)cc1	102%	108	128	112	105%	76.1%	113%	89.5%	108%	120%
CCCCNc1ccc(-c2ccc(NCCCC)cc2)cc1	65.5%	73.4	95.9	91.2	65.8%	97.7%	46.2%	61.6%	58.9%	111%
CC(C)(C)CC1(C)NC(=O)NC1=O (stereo not given)	103%	112	126	99.1	120%	107%	150%	120%	98.7%	135%
